Measured values published in ChEMBL document CHEMBL1961873, “Compounds: GSK PKIS; Assays: Nanosyn kinase panel” (2012).

Legend:
[1] = target: T1, Ephrin type-B receptor 2 (Homo sapiens) (UniProt P29323); details: at 1 µM
T1 sequence (whole entry): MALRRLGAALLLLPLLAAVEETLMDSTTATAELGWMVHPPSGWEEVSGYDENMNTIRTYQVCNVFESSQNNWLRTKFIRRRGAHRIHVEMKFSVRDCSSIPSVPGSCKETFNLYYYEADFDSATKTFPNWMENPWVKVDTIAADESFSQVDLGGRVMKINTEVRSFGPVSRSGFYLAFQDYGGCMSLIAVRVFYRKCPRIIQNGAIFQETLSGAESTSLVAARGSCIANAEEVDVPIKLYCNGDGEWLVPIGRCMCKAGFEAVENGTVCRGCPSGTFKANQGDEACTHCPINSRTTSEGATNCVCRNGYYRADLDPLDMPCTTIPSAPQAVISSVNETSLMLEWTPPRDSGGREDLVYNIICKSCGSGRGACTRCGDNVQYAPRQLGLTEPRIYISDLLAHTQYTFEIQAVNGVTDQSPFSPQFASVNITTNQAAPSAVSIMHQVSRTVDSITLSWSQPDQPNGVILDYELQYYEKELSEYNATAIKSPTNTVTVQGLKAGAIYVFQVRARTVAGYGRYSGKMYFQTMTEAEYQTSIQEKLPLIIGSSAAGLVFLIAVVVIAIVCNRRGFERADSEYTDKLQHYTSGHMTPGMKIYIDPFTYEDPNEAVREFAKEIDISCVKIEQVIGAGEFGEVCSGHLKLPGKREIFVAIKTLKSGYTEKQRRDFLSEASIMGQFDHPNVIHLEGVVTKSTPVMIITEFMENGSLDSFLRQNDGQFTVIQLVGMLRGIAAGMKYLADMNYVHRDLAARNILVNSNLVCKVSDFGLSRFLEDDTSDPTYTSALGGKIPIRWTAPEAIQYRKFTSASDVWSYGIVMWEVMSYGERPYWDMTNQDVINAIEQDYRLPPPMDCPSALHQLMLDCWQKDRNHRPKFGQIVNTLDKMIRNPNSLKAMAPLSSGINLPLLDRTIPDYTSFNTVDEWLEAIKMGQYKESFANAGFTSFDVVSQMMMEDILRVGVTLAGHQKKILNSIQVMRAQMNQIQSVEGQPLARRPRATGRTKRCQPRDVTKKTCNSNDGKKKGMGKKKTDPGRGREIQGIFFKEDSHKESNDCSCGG

[2] = target: T2, Ephrin type-B receptor 3 (Homo sapiens) (UniProt P54753); details: at 0.1 µM
T2 sequence (whole entry): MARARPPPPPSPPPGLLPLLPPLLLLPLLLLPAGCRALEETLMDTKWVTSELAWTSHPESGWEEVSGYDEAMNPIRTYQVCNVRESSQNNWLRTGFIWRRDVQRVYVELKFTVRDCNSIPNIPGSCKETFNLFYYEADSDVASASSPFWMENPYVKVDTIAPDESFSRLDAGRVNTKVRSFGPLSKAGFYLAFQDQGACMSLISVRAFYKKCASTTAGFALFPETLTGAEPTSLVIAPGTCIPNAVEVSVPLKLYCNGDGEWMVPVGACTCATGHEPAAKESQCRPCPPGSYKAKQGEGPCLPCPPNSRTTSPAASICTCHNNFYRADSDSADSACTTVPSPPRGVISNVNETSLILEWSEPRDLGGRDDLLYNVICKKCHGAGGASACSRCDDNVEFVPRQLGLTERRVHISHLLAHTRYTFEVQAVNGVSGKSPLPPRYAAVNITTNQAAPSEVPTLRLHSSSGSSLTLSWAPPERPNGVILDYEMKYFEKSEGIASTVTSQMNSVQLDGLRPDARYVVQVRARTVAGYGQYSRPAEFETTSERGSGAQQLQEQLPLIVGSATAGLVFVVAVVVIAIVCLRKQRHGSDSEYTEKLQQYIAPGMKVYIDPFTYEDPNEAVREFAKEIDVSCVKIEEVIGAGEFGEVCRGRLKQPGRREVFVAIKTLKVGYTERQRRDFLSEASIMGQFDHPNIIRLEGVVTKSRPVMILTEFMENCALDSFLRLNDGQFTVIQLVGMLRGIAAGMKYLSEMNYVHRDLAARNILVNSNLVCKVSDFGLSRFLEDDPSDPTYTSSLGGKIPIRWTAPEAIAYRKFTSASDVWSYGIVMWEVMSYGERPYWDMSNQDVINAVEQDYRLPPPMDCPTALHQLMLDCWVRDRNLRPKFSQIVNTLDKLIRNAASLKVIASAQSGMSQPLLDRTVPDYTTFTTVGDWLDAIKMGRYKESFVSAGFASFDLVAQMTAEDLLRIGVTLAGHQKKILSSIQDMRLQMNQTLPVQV

[3] = target: T2, Ephrin type-B receptor 3 (Homo sapiens); details: at 1 µM
[4] = target: T3, Ephrin type-B receptor 4 (Homo sapiens) (UniProt P54760); details: at 0.1 µM
T3 sequence (whole entry): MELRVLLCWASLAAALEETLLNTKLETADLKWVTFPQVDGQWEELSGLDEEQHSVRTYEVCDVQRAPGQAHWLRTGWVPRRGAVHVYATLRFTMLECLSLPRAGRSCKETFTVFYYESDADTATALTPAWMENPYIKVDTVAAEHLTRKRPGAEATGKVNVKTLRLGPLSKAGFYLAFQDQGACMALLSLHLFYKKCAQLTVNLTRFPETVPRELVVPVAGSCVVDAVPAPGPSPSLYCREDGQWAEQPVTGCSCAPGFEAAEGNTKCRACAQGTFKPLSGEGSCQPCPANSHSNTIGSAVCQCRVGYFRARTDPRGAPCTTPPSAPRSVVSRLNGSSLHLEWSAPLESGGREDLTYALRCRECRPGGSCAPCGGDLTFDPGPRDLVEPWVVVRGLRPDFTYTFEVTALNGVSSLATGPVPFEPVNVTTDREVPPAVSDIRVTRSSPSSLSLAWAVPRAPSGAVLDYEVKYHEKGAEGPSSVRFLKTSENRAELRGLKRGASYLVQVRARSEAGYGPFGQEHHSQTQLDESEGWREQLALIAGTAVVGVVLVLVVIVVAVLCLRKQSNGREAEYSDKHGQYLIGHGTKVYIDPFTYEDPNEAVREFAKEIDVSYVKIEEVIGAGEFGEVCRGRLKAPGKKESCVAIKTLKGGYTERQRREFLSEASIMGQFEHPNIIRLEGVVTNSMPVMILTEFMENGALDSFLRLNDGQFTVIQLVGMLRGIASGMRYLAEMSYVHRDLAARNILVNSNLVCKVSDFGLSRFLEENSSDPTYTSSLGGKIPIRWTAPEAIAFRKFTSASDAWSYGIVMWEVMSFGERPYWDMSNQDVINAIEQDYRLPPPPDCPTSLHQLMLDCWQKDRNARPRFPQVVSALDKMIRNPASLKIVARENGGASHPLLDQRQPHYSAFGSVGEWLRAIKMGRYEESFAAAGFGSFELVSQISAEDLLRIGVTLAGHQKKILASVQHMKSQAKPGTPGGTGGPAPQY

[5] = target: T3, Ephrin type-B receptor 4 (Homo sapiens); details: at 1 µM
[6] = target: Receptor tyrosine-protein kinase erbB-2 (Homo sapiens) (UniProt P04626); details: at 0.1 µM
[7] = target: Receptor tyrosine-protein kinase erbB-2 (Homo sapiens) (UniProt P04626); details: at 1 µM
[8] = target: Receptor tyrosine-protein kinase erbB-4 (Homo sapiens) (UniProt Q15303); details: at 0.1 µM
[9] = target: Receptor tyrosine-protein kinase erbB-4 (Homo sapiens) (UniProt Q15303); details: at 1 µM
[10] = target: Tyrosine-protein kinase Fer (Homo sapiens) (UniProt P16591); details: at 0.1 µM
[11] = target: Tyrosine-protein kinase Fer (Homo sapiens) (UniProt P16591); details: at 1 µM
[12] = target: Tyrosine-protein kinase Fes/Fps (Homo sapiens) (UniProt P07332); details: at 0.1 µM
[13] = target: Tyrosine-protein kinase Fes/Fps (Homo sapiens) (UniProt P07332); details: at 1 µM
[14] = target: Fibroblast growth factor receptor 1 (Homo sapiens) (UniProt P11362); details: at 0.1 µM
[15] = target: Fibroblast growth factor receptor 1 (Homo sapiens) (UniProt P11362); details: at 1 µM
[16] = target: Fibroblast growth factor receptor 2 (Homo sapiens) (UniProt P21802); details: at 0.1 µM
[17] = target: Fibroblast growth factor receptor 2 (Homo sapiens) (UniProt P21802); details: at 1 µM
[18] = target: Fibroblast growth factor receptor 3 (Homo sapiens) (UniProt P22607); details: at 0.1 µM
[19] = target: Fibroblast growth factor receptor 3 (Homo sapiens) (UniProt P22607); details: at 1 µM
[20] = target: Fibroblast growth factor receptor 4 (Homo sapiens) (UniProt P22455); details: at 0.1 µM;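 also: values are mean percent inhibition of FGFR4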

Sequence of Tyrosine-protein kinase Fes/Fps (Homo sapiens) (P07332 whole entry): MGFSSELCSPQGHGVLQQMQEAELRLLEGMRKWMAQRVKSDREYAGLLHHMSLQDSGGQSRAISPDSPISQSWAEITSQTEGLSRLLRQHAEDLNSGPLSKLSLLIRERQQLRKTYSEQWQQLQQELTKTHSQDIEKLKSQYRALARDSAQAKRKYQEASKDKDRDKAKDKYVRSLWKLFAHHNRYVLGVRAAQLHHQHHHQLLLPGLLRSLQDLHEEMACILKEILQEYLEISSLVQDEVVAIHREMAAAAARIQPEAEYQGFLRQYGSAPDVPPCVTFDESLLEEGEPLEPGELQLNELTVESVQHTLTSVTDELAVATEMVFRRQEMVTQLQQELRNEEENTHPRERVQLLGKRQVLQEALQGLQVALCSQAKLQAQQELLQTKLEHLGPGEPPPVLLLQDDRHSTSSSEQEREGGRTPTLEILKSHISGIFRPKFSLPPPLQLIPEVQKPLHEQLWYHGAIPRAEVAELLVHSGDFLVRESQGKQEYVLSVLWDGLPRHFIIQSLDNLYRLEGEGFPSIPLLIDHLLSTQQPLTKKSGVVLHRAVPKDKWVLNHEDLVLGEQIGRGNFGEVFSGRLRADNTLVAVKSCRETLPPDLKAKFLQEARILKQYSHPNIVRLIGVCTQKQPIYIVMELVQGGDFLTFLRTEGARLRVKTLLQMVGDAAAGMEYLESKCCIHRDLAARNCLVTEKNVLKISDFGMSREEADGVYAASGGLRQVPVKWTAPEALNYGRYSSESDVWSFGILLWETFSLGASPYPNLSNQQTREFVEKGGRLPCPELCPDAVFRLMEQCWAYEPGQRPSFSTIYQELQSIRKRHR
Sequence of Fibroblast growth factor receptor 3 (Homo sapiens) (P22607 23-806 limits assumed): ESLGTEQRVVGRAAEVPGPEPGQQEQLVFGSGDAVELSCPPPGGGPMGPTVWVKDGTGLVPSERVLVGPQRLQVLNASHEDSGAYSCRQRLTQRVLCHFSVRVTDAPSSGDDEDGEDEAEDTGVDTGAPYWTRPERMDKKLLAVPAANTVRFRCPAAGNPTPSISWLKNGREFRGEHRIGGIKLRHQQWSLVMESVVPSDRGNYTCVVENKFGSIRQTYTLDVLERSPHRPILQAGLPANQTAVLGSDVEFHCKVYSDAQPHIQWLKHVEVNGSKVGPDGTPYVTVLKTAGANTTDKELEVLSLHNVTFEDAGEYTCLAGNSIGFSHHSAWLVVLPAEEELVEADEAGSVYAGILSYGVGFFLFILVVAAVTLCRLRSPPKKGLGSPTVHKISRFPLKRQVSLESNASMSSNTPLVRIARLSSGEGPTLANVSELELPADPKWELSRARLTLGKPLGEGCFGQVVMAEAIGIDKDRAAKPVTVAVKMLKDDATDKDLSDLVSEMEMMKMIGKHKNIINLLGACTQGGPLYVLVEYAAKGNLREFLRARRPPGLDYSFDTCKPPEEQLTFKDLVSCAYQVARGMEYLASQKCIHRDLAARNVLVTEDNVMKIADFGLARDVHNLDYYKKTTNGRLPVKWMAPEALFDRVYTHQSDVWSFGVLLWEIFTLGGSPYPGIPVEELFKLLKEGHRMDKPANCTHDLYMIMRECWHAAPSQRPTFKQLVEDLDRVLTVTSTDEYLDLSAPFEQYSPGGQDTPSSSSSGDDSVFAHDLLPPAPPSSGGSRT
Sequence of Receptor tyrosine-protein kinase erbB-4 (Homo sapiens) (Q15303 whole entry): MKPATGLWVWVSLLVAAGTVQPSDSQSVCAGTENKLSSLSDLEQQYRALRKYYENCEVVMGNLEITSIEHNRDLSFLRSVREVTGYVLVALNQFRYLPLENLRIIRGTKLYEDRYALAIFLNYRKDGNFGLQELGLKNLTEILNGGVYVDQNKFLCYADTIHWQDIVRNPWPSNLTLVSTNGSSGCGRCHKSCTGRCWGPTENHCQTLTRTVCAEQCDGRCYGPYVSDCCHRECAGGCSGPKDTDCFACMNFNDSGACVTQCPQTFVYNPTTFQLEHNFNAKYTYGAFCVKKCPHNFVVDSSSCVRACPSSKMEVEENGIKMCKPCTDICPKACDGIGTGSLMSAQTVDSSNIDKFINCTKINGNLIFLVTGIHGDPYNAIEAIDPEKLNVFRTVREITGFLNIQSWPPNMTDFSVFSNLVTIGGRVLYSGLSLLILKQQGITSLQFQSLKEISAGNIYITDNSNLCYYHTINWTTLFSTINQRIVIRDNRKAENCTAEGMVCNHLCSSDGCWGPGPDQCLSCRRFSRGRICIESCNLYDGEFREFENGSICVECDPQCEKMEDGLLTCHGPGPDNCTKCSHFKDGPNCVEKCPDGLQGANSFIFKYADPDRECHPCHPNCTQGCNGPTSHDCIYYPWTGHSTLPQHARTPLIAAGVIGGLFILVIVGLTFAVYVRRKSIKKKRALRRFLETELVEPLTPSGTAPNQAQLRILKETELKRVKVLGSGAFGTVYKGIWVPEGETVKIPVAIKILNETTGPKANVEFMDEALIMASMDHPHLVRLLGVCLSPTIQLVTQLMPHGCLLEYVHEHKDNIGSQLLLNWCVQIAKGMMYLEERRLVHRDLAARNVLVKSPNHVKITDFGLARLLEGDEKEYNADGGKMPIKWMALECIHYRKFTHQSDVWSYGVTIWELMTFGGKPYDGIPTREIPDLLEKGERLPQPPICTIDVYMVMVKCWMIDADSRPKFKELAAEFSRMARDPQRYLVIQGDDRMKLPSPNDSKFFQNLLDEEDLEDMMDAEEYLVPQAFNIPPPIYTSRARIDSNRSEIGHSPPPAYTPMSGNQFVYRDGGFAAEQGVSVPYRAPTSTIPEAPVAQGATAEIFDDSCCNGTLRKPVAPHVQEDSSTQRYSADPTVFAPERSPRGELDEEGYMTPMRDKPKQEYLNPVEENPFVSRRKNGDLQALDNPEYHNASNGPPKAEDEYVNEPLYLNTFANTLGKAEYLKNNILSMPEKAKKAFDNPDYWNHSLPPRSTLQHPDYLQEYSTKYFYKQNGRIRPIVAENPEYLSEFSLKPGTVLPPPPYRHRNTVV
Sequence of Fibroblast growth factor receptor 2 (Homo sapiens) (P21802 22-821 limits assumed): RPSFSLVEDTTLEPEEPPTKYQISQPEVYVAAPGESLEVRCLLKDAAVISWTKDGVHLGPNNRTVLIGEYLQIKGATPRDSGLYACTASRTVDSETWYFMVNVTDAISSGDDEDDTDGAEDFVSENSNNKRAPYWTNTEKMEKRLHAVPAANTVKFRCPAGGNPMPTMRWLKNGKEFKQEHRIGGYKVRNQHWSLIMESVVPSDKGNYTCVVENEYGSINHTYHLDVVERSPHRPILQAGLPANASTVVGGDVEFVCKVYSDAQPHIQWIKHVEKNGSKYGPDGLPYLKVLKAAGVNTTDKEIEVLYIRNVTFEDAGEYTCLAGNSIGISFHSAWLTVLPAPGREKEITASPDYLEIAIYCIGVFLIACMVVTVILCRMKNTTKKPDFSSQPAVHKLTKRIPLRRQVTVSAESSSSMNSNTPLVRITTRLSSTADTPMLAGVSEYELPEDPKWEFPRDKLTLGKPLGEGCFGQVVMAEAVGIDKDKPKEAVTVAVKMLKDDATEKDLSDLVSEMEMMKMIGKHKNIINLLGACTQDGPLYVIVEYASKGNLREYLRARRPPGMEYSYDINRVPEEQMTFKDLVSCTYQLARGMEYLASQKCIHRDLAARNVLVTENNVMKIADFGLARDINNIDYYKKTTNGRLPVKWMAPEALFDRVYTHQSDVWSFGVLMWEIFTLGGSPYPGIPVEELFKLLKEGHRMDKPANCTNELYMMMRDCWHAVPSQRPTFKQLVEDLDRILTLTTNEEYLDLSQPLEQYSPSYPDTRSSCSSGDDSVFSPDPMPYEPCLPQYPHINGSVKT
Sequence of Receptor tyrosine-protein kinase erbB-2 (Homo sapiens) (P04626 whole entry): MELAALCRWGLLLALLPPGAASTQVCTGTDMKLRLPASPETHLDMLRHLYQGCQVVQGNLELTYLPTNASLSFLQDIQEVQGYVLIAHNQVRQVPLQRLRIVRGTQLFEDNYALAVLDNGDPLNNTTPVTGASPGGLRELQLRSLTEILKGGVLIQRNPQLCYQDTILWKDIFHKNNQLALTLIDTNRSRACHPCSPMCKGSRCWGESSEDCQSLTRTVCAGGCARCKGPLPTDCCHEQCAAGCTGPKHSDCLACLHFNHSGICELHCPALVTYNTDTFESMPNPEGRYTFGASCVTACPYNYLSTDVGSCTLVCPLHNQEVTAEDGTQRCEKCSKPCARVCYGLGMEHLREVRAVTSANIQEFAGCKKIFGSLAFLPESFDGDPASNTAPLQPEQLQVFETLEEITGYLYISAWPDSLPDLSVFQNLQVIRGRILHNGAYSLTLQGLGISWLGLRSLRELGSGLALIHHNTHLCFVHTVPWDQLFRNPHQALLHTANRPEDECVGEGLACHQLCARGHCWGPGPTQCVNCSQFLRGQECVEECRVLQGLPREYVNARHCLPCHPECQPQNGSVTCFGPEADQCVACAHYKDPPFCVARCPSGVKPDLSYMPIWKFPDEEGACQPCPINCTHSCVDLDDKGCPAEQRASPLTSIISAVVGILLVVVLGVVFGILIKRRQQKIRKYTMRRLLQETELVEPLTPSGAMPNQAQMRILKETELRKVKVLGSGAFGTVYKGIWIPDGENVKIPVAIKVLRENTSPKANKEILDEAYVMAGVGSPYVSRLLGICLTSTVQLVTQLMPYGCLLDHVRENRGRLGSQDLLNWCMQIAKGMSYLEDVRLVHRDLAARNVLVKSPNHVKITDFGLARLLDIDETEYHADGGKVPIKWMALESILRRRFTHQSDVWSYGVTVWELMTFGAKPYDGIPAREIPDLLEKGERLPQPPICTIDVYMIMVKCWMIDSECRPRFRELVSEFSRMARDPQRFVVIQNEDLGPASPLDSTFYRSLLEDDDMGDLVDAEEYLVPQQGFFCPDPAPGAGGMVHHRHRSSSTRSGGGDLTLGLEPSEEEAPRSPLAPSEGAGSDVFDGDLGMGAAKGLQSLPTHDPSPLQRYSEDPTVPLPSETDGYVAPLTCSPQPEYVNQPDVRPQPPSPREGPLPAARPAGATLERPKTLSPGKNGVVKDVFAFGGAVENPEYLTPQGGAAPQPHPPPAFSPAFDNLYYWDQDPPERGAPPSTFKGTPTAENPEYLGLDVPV

SMILES | inhibition [1] | inhibition [2] | inhibition [3] | inhibition [4] | inhibition [5] | inhibition [6] | inhibition [7] | inhibition [8] | inhibition [9] | inhibition [10] | inhibition [11] | inhibition [12] | inhibition [13] | inhibition [14] | inhibition [15] | inhibition [16] | inhibition [17] | inhibition [18] | inhibition [19] | inhibition [20]
CC(=O)Nc1cccc(C#Cc2cncnc2Nc2ccc(OCc3cccc(F)c3)c(Cl)c2)n1 | 4.49% | -4.13% | -1.83% | -0.8% | 0.82% | 1.84% | 0.35% | 18.5% | 62.8% | -0.09% | 4.77% | -0.62% | -1.06% | -3.81% | -5.8% | -4.24% | 0.03% | -1.4% | -2.39% | 0.06%
CCCN1CCC=C(c2ccc(Nc3nc(Nc4ccccc4C(N)=O)c4cc[nH]c4n3)c(C)c2)C1 | 8.88% | 1.76% | 2.4% | 2.74% | 3.5% | 2.98% | 3.15% | 7.5% | 27.7% | 12.8% | 68.7% | 16.5% | 57.3% | 1.72% | 7.09% | 6.37% | 7.35% | 6.92% | 6.81% | 3.01%
CS(=O)(=O)CCNCc1nc(-c2ccc3ncnc(Nc4ccc(F)c(Cl)c4)c3c2)cs1 | 22.5% | 6.15% | 9.44% | 1.4% | 8.6% | 7.41% | 34.5% | 46.6% | 83.1% | 1.44% | 4.88% | 0.25% | -0.06% | -5.98% | 1.65% | 1.9% | 5.07% | 2.17% | 4.26% | 2.32%
COc1ccccc1Nc1ncc(-c2ccccc2)o1 | 10.8% | 2.82% | 3.43% | 1.6% | 5.33% | 0.38% | 6.93% | 8.18% | 15.7% | 4.02% | 11.2% | 4.25% | 3.85% | 8.72% | 5.99% | 6.35% | 13.7% | 6.19% | 13.1% | -2.79%
CCc1cccc(NC(=O)Nc2ccc(Oc3ccc4nc(NC(=O)OC)[nH]c4c3)cc2)c1 | 63% | 6.29% | 3.66% | 15.7% | 27.5% | 0.27% | 7% | 9.67% | 15.3% | 3.85% | 1.84% | 0.9% | 0.62% | -3.46% | 3.26% | 3.25% | 8.89% | 3.09% | 6.95% | 4.21%
COc1cc(C)c(NC(=O)CN(C)C)cc1Nc1nc(Nc2cccc(F)c2C(N)=O)c2cc[nH]c2n1 | 8.75% | 4.52% | 0.2% | 2.62% | 1.31% | 0.48% | -0.4% | 10.4% | 32.1% | 81.8% | 86.8% | 76.1% | 89% | 0.49% | 1.43% | 0.12% | 4.39% | 2.37% | 1.03% | -1.04%
COc1cc2ncn(-c3cc(OCc4ccccc4C(F)(F)F)c(C(N)=O)s3)c2cc1OC | 17.3% | 1.32% | 0.77% | 0.05% | 1.61% | 3.56% | 4.42% | 3.59% | 11.8% | 3.4% | 10.5% | 2.56% | 1.4% | -0.93% | 13% | 2.62% | 20.9% | 6.21% | 18.2% | -3.31%
COc1ccc(-c2coc3ncnc(N)c23)cc1 | 7.88% | 6.18% | 5.65% | 2.3% | 3.43% | 0.31% | -4.24% | 9.06% | 15.5% | 6.86% | 2.33% | 4.28% | 5.04% | 3.15% | 9.2% | 3.85% | 10.1% | 6.98% | 6.72% | -5.79%
Cc1nnc(-c2ccc(C)c(-c3ccc(C(=O)Nc4cccc(C#N)c4)cc3)c2)o1 | 8.63% | 4.01% | 4.32% | 1.3% | 1.73% | 2.71% | 2.09% | 11% | 16.2% | 2% | 1.72% | 0.91% | 2.11% | -1.37% | 1.5% | 1.7% | 4.97% | 2.6% | 3.98% | 2.08%
NC(=O)c1ccc(-c2nc(-c3ccccn3)c(-c3ccc4c(c3)OCO4)[nH]2)cc1 | 6.48% | 4.63% | 1.89% | 3.74% | 1.95% | 2.99% | 0.42% | 7.53% | 11.4% | 1.79% | 6.64% | 1.52% | 2.16% | -0.93% | 2.26% | 0.95% | 1.31% | 2.79% | 1.9% | 4.19%
COc1cc(C=NNc2ncnc3c2cnn3-c2ccccc2)ccc1O | 18.2% | 3.59% | -2.55% | 2.58% | 9.64% | 1.75% | -2.49% | 3.71% | 6.51% | -3.39% | 4.88% | 2.59% | 4.03% | 1.01% | 3.72% | 3% | 9.48% | 2.91% | 7.58% | 4.25%
CCn1c(-c2nonc2N)nc2cncc(C(=O)N3CCNCC3)c21 | 7.73% | 3.36% | 3.77% | 2.94% | 3.87% | 38.2% | 2.97% | 9.03% | 10.6% | 1.53% | 0.82% | 5.22% | 4.85% | 7.76% | 5.74% | 11.8% | 7.87% | 12.3% | 7.38% | 4.67%
Fc1cccc(COc2ccc(Nc3ncnc4sc(-c5cccs5)cc34)cc2Cl)c1 | 2.33% | 0.38% | 2.19% | 1.37% | 1.29% | 1.07% | 3.46% | 5.25% | 31.8% | 5.4% | 9.05% | 0.45% | 0.01% | 4.36% | 5.02% | 2.92% | 3.32% | 0.4% | 6.81% | 0.35%
